What all share (assay): PBM; 200 nM protein, PBS
Holding throughout (details): dsDNA, one strand shown

In assay [1] the target is HESX1 (Homo sapiens, UniProt Q9UBX0 95-180, R165K).
Assay [2] has as its target HESX1 (Homo sapiens, UniProt Q9UBX0 95-180).
Assay [3] concerns the target HESX1 (Homo sapiens, UniProt Q9UBX0 95-180, P111T).
For assay [4], the target named is HESX1 (Homo sapiens, UniProt Q9UBX0 95-180, R109Q).
Assay [5] deals with HESX1 (Homo sapiens, UniProt Q9UBX0 95-180, F115L).
Assay [6] has as its target HOXB4 (Homo sapiens, UniProt P17483 148-234).
The target of assay [7] is SHOX (Homo sapiens, UniProt O15266 103-189).
Assay [8] deals with HOXB4 (Homo sapiens, UniProt P17483 148-234, V174I).
Assay [9] deals with ALX3 (Homo sapiens, UniProt O95076 139-225, N203Q).
Assay [10] has as its target SHOX (Homo sapiens, UniProt O15266 103-189, R173C).
Assay [11] addresses ALX3 (Homo sapiens, UniProt O95076 139-225).
Assay [12] deals with ALX3 (Homo sapiens, UniProt O95076 139-225, L168Q).
The target of assay [13] is ALX3 (Homo sapiens, UniProt O95076 139-225, L168V).
The target of assay [14] is NKX3-2 (Homo sapiens, UniProt P78367 192-278, P234S).
Assay [15] concerns the target ALX3 (Homo sapiens, UniProt O95076 139-225, N203S).
Assay [16] addresses NKX3-2 (Homo sapiens, UniProt P78367 192-278).
The target in assay [17] is HOXB9 (Homo sapiens, UniProt P17482 171-250, T197M).
The target of assay [18] is HOXB9 (Homo sapiens, UniProt P17482 171-250).
The target in assay [19] is ALX1 (Homo sapiens, UniProt Q15699 118-204, L144V).
The target in assay [20] is ALX1 (Homo sapiens, UniProt Q15699 118-204, L144R).
Assay [21] deals with HOXB9 (Homo sapiens, UniProt P17482 171-250, R186Q).
In assay [22] the target is ALX1 (Homo sapiens, UniProt Q15699 118-204).
Assay [23] concerns the target HOXD13 (Homo sapiens, UniProt P35453 263-343, T313R).
In assay [24] the target is HOXD13 (Homo sapiens, UniProt P35453 263-343).
Assay [25] deals with HOXD13 (Homo sapiens, UniProt P35453 263-343, T313A).
Assay [26] has as its target PRRX1 (Homo sapiens, UniProt P54821 80-166).

Chain of HESX1 (Homo sapiens, UniProt Q9UBX0 95-180) (Q9UBX0 95-180): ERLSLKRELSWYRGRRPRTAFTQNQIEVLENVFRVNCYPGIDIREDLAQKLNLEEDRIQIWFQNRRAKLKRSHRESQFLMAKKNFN
Chain of HOXB4 (Homo sapiens, UniProt P17483 148-234) (P17483 148-234): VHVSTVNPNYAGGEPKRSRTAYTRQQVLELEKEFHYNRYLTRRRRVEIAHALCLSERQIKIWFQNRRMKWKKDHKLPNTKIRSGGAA
Chain of HESX1 (Homo sapiens, UniProt Q9UBX0 95-180, P111T) (Q9UBX0 95-180 P111T): as the sequence (Q9UBX0 95-180) above, with P17T counted along it
Chain of HOXB4 (Homo sapiens, UniProt P17483 148-234, V174I) (P17483 148-234 V174I): as the sequence (P17483 148-234) above, with V27I counted along it
Chain of HESX1 (Homo sapiens, UniProt Q9UBX0 95-180, F115L) (Q9UBX0 95-180 F115L): as the sequence (Q9UBX0 95-180) above, with F21L counted along it
Chain of SHOX (Homo sapiens, UniProt O15266 103-189) (O15266 103-189): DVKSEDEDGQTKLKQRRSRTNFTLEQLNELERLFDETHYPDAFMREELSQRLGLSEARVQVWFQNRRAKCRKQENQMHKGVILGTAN
Chain of HESX1 (Homo sapiens, UniProt Q9UBX0 95-180, R165K) (Q9UBX0 95-180 R165K): as the sequence (Q9UBX0 95-180) above, with R71K counted along it
Chain of SHOX (Homo sapiens, UniProt O15266 103-189, R173C) (O15266 103-189 R173C): as the sequence (O15266 103-189) above, with R71C counted along it
Chain of HESX1 (Homo sapiens, UniProt Q9UBX0 95-180, R109Q) (Q9UBX0 95-180 R109Q): as the sequence (Q9UBX0 95-180) above, with R15Q counted along it
Chain of NKX3-2 (Homo sapiens, UniProt P78367 192-278) (P78367 192-278): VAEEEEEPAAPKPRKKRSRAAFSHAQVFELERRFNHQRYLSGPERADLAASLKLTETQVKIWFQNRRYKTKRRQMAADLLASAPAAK
Chain of HOXD13 (Homo sapiens, UniProt P35453 263-343) (P35453 263-343): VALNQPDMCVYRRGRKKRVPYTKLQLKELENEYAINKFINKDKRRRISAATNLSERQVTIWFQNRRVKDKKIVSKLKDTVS
Chain of ALX3 (Homo sapiens, UniProt O95076 139-225, L168V) (O95076 139-225 L168V): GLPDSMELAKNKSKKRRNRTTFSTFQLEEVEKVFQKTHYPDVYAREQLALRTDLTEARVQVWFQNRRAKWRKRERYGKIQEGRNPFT
Chain of ALX1 (Homo sapiens, UniProt Q15699 118-204, L144V) (Q15699 118-204 L144V): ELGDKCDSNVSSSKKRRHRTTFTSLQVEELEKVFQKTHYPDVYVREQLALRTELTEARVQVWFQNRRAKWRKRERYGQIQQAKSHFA
Chain of HOXB9 (Homo sapiens, UniProt P17482 171-250, R186Q) (P17482 171-250 R186Q): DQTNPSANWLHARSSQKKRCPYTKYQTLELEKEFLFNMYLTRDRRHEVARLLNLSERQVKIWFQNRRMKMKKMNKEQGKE
Chain of PRRX1 (P54821 80-166): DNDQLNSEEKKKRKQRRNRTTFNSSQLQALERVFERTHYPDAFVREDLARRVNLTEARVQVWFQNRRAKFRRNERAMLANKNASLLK
Chain of NKX3-2 (Homo sapiens, UniProt P78367 192-278, P234S) (P78367 192-278 P234S): as the sequence (P78367 192-278) above, with P43S counted along it
Chain of HOXD13 (Homo sapiens, UniProt P35453 263-343, T313A) (P35453 263-343 T313A): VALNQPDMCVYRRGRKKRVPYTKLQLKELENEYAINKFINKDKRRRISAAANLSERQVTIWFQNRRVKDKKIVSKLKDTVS
Chain of ALX3 (Homo sapiens, UniProt O95076 139-225, N203S) (O95076 139-225 N203S): as the sequence (O95076 139-225 L168V) above, with V30L, N65S counted along it
Chain of ALX3 (Homo sapiens, UniProt O95076 139-225) (O95076 139-225): as the sequence (O95076 139-225 L168V) above, with V30L counted along it
Chain of HOXB9 (Homo sapiens, UniProt P17482 171-250) (P17482 171-250): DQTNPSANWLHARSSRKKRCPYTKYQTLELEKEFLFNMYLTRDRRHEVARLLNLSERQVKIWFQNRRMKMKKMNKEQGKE
Chain of ALX1 (Homo sapiens, UniProt Q15699 118-204) (Q15699 118-204): as the sequence (Q15699 118-204 L144V) above, with V27L counted along it
Chain of HOXB9 (Homo sapiens, UniProt P17482 171-250, T197M) (P17482 171-250 T197M): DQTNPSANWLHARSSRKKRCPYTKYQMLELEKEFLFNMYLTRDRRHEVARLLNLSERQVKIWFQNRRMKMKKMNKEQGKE
Chain of ALX3 (Homo sapiens, UniProt O95076 139-225, L168Q) (O95076 139-225 L168Q): as the sequence (O95076 139-225 L168V) above, with V30Q counted along it
Chain of ALX3 (Homo sapiens, UniProt O95076 139-225, N203Q) (O95076 139-225 N203Q): as the sequence (O95076 139-225 L168V) above, with V30L, N65Q counted along it
Chain of ALX1 (Homo sapiens, UniProt Q15699 118-204, L144R) (Q15699 118-204 L144R): as the sequence (Q15699 118-204 L144V) above, with V27R counted along it
Chain of HOXD13 (Homo sapiens, UniProt P35453 263-343, T313R) (P35453 263-343 T313R): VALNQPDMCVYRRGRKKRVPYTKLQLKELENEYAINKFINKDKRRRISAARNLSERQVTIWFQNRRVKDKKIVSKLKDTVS

For TATTGCCA, the binding signal in assay [1] was 7.79 upbm affinity estimate (log intensity, higher = more binding, comparable within an allelic series); in assay [2] it was 7.9 upbm affinity estimate (log intensity, higher = more binding, comparable within an allelic series); in assay [3], 7.47 upbm affinity estimate (log intensity, higher = more binding, comparable within an allelic series).
For GTCATAAC, the binding signal is 7.26 upbm affinity estimate (log intensity, higher = more binding, comparable within an allelic series) in assay [1]; 7.28 upbm affinity estimate (log intensity, higher = more binding, comparable within an allelic series) in assay [2]; 7.2 upbm affinity estimate (log intensity, higher = more binding, comparable within an allelic series) in [3].
In the case of AGCCTCGC, the binding signal is 6.43 upbm affinity estimate (log intensity, higher = more binding, comparable within an allelic series) in assay [1]; 6.5 upbm affinity estimate (log intensity, higher = more binding, comparable within an allelic series) in assay [2]; 6.45 upbm affinity estimate (log intensity, higher = more binding, comparable within an allelic series) in assay [4]; 6.49 upbm affinity estimate (log intensity, higher = more binding, comparable within an allelic series) in assay [3]; 6.46 upbm affinity estimate (log intensity, higher = more binding, comparable within an allelic series) in assay [5].
GACTGGCC: the binding signal was 7.7 upbm affinity estimate (log intensity, higher = more binding, comparable within an allelic series) in assay [6]; 7.34 upbm affinity estimate (log intensity, higher = more binding, comparable within an allelic series) in [7]; 7.58 upbm affinity estimate (log intensity, higher = more binding, comparable within an allelic series) in assay [8]; 7.82 upbm affinity estimate (log intensity, higher = more binding, comparable within an allelic series) in assay [9]; 7.31 upbm affinity estimate (log intensity, higher = more binding, comparable within an allelic series) in assay [10]; 7.84 upbm affinity estimate (log intensity, higher = more binding, comparable within an allelic series) in assay [11]. The binding signal in assay [12] is 7.72 upbm affinity estimate (log intensity, higher = more binding, comparable within an allelic series); in assay [13], 7.77 upbm affinity estimate (log intensity, higher = more binding, comparable within an allelic series); in [14], 10.5 upbm affinity estimate (log intensity, higher = more binding, comparable within an allelic series); in assay [15], 7.91 upbm affinity estimate (log intensity, higher = more binding, comparable within an allelic series); in assay [16], 10.5 upbm affinity estimate (log intensity, higher = more binding, comparable within an allelic series).
In the case of CATTAGGG, the binding signal in assay [1] was 8.41 upbm affinity estimate (log intensity, higher = more binding, comparable within an allelic series); in [2], 8.4 upbm affinity estimate (log intensity, higher = more binding, comparable within an allelic series); in assay [5], 6.71 upbm affinity estimate (log intensity, higher = more binding, comparable within an allelic series).
With CGGGAGAG, the binding signal was 7.57 upbm affinity estimate (log intensity, higher = more binding, comparable within an allelic series) in [6]; 6.89 upbm affinity estimate (log intensity, higher = more binding, comparable within an allelic series) in assay [7]; 8.56 upbm affinity estimate (log intensity, higher = more binding, comparable within an allelic series) in assay [17]; 8.56 upbm affinity estimate (log intensity, higher = more binding, comparable within an allelic series) in assay [18]; 7.66 upbm affinity estimate (log intensity, higher = more binding, comparable within an allelic series) in [8]; 6.33 upbm affinity estimate (log intensity, higher = more binding, comparable within an allelic series) in assay [19]. Besides, the binding signal in [10] is 7.16 upbm affinity estimate (log intensity, higher = more binding, comparable within an allelic series); in [20] it was 6.21 upbm affinity estimate (log intensity, higher = more binding, comparable within an allelic series); in [21] it was 8.56 upbm affinity estimate (log intensity, higher = more binding, comparable within an allelic series); in assay [22] it was 6.23 upbm affinity estimate (log intensity, higher = more binding, comparable within an allelic series).
On to ATGTATAA, for which the binding signal is 7.77 upbm affinity estimate (log intensity, higher = more binding, comparable within an allelic series) in assay [1]; 7.72 upbm affinity estimate (log intensity, higher = more binding, comparable within an allelic series) in assay [2]; 7.36 upbm affinity estimate (log intensity, higher = more binding, comparable within an allelic series) in assay [3].
In the case of CCGCAAGG, the binding signal in assay [6] was 7.78 upbm affinity estimate (log intensity, higher = more binding, comparable within an allelic series); in assay [7], 7.17 upbm affinity estimate (log intensity, higher = more binding, comparable within an allelic series); in assay [8], 7.66 upbm affinity estimate (log intensity, higher = more binding, comparable within an allelic series); in [23] it was 9.53 upbm affinity estimate (log intensity, higher = more binding, comparable within an allelic series); in assay [10] it was 7.2 upbm affinity estimate (log intensity, higher = more binding, comparable within an allelic series); in assay [24] it was 9.5 upbm affinity estimate (log intensity, higher = more binding, comparable within an allelic series). In addition, in assay [25], the binding signal is 9.67 upbm affinity estimate (log intensity, higher = more binding, comparable within an allelic series).
Regarding ATTGAACC, the binding signal in assay [1] is 7.56 upbm affinity estimate (log intensity, higher = more binding, comparable within an allelic series); in assay [2], 7.77 upbm affinity estimate (log intensity, higher = more binding, comparable within an allelic series); in assay [3], 7.33 upbm affinity estimate (log intensity, higher = more binding, comparable within an allelic series).
Consider AACCTATT, for which the binding signal was 8.08 upbm affinity estimate (log intensity, higher = more binding, comparable within an allelic series) in [1]; 8.17 upbm affinity estimate (log intensity, higher = more binding, comparable within an allelic series) in [2]; 7.48 upbm affinity estimate (log intensity, higher = more binding, comparable within an allelic series) in assay [3].
For the sequence TATCAATA, the binding signal in assay [1] is 7.76 upbm affinity estimate (log intensity, higher = more binding, comparable within an allelic series); in assay [2] it was 7.98 upbm affinity estimate (log intensity, higher = more binding, comparable within an allelic series); in assay [4] it was 7.49 upbm affinity estimate (log intensity, higher = more binding, comparable within an allelic series); in assay [3] it was 7.63 upbm affinity estimate (log intensity, higher = more binding, comparable within an allelic series); in assay [5] it was 7.36 upbm affinity estimate (log intensity, higher = more binding, comparable within an allelic series); in assay [26] it was 11.7 upbm affinity estimate (log intensity, higher = more binding, comparable within an allelic series).

For the origin of these results see publication PMC11006913.
